Compounds without any hit were thinned out: in the full panel of roughly 83,000, 20% have a hit.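 Plates (96-well) were seeded with cells, treated with compound at one concentration, and incubated for 48 hours before percent growth was determined.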 A number with no mark means an inactive call. Activity calls are given as the source filed them. How the source made its calls: active means growth percent below 10; inactive means the rest.
Test system: MDA-MB-468 breast
Experiment: NCI-60 one-dose screen, 48 h (100 = growth as untreated, 0 = no growth, -100 = all killed)
Settings: 10 µM unless noted

Compound | growth
C=C(C)[C@@H]1CC[C@]2(C(=O)O)CC[C@]3(C)[C@H](CC[C@@H]4[C@@]5(C)CCC(N)C(C)(C)[C@@H]5CC[C@]43C)[C@@H]12 (stereo not given in full) | -23.2% (active)
C=C(C)C(C(=O)OCC)(C(=O)OCC)C(C)C | 109%
COc1ccc(Cl)cc1NC(=O)C(Br)C(Br)C(=O)O (stereo not given) | -79% (active)
CCCc1cc2c(cc1Br)OCO2 | 115%
CN1C2CCC1/C(=C\c1ccc(Cl)cc1)C(=O)/C2=C/c1ccc(Cl)cc1 | 59.1%
Cn1cc(-c2[nH]c3cc(NC(=O)[C@H](N)C4CCCCC4)cc4c3c2C=NNC4=O)cn1 | -83.3% (active)
CC(C)(C)n1cc(-c2ccnc(NCCNS(=O)(=O)c3ccc(C(F)(F)F)cc3)c2)c(-c2cccc(O)c2)n1 | 36.8%
Oc1ccc2ccccc2c1/C=N\Nc1ccccn1 | -19.3% (active)
Cc1ccc(NC(=O)N[C@@H](Cc2cc(F)cc(F)c2)C(=O)NC2C(=O)N3CCC[C@H]3C(=O)N3CCCC[C@H]3C(=O)N[C@@H](C)C(=O)N3C[C@H](C)C[C@H]3C(=O)O[C@H]2C)c(F)c1 (stereo not given in full) | -12.1% (active)
COc1ccc2cc(-c3nc4ccc(C)cn4c3NCc3ccco3)c(=O)[nH]c2c1 | 67.1%
COc1cc2cc(Oc3ccc(NC(=O)Nc4ccc(F)c(C(F)(F)F)c4)cc3)c(C)nc2cc1OCCN(C)C | 93.4%
O/N=C1\c2ccccc2-c2ccc(F)cc21 | 9.23% (active)
Cc1cccc(C)c1NCc1nnc(-c2ccc(O)cc2)o1 | 96.2%
COC(=O)[C@@H](Cc1c[nH]c2ccccc12)NC(=O)/C=C/c1ccccc1 | 19.6%
O=C(Nc1ccc(Cl)cc1F)c1cc(I)ccc1O | 41.4%
COc1c(C2CC(=O)Nc3c2c(C)nn3-c2nc3ccccc3[nH]2)cc2c(c1OC)OCO2 (stereo not given) | 29.6%
O=C1C=C(C(O)c2ccc(O)cc2)C(=O)c2ccccc21 (stereo not given) | 111%
CNCc1cccc2c1OCCOCCOCCN(CCN1CCOCC1)S(=O)(=O)c1ccc(cc1)-c1cnc(N)c(n1)C(=O)N2 | 53.9%
Cc1[nH]c(C(=O)Nc2ccccc2OCc2cccc(C(=O)NC3CCCNC3)c2)c(Cl)c1Cl (stereo not given) | -80.6% (active)
CC(C)(C)n1cc(-c2ccnc(NCCCNS(=O)(=O)c3cccc4ccccc34)c2)c(-c2cccc(F)c2)n1 | 52.5%

Compound | growth
O=c1nc(Nc2nc3ccccc3s2)[nH]c(=O)c2ccccc12 | 99.4%
COc1ccc(/C=N/OCC(O)CN2CCC(O)CC2)cc1OC1CCCC1 (stereo not given) | 117%
COc1ccc(CSc2nc3cc(OC)c(OC)cc3c(=O)n2-c2ccc(Cl)cc2)cc1 | 103%
Cc1cc(=O)n2nc(-c3c[nH]c4ccccc34)sc2n1 | 88.8%
C[C@H]1c2ccccc2CN1CCCOc1cc2c(cc1OCC1CC1)C1(CCCC1)C(N)=N2 | 29.2%
CCn1cnc2c1c(=O)[nH]c(=O)n2CC1CCC(CNS(=O)(=O)c2ccc(OC3CCOCC3)c(F)c2)CC1 (stereo not given) | 30.5%
O=C1Nc2ccccc2/C1=C/C(=O)c1ccc(N2CCCC2)cc1 | 5.3% (active)
Cc1nc(Nc2ccc(N)cc2)c2ccccc2n1 | 86.9%
Cc1cc(-c2ccccc2)nc2ccccc12 | 100%
CC(=O)Nc1nccs1 | 107%
O=C(Nc1cccc(-c2nc(-c3ccc(NC(=O)c4cccnc4)cc3Cl)no2)c1)Nc1ccc(NC(=O)C2CC2)c(C(F)(F)F)c1 | -72.6% (active)
O=C(Cc1ccc(/C=C/C(=O)c2ncc[nH]2)cc1)Nc1ccc(Cl)cc1 | 9.49% (active)
Brc1ccc(-c2nn(-c3ccccc3)cc2-c2nn[nH]n2)s1 | 98.8%
O=S(=O)(NCCCNc1nccc(-c2c(-c3cccc(F)c3)nc3occn23)n1)c1cccc2ccccc12 | 15.3%
O=C(O)C1CCC(=O)N1C(=O)OCc1ccccc1 (stereo not given) | 106%
CCN(C)CCCOc1ccc(/C(=C(\C)Cc2cccc(OC)c2)c2ccc(OC(C)=O)cc2)cc1 | 101%
COc1ccc(/C=C2\SC(=O)N(Cc3cc(=O)oc4ccc(OC)cc34)C2=O)cc1 | 46.6%
COc1ccc2nc(NC(=O)Nc3c(F)cccc3F)sc2c1 | 96.1%
Cn1cc(-c2noc(-c3cn(C)c4ncc(F)cc34)n2)c2cc(Cl)ccc21 | 52.9%
CCc1nc2cc(/C=C/C(=O)NO)ccc2c(=O)n1CCc1ccc(OC)cc1 | 14.1%
